Reference: PubChem BioAssay (NCATS)
Where “and” joins values, the source holds several entries; their conditions need not be identical. Equal values may be shown once. Inconclusive results are not listed. Entries that show only a call come without a potency. A number with no mark means an inactive call. Calls of active or inactive are those of the source. Calls follow the shape of the dose curve; as a rule, active = well fitted curve in the direction sought with a large enough effect; inconclusive = small, poorly fitted or top-dose-only effect, or another doubt; inactive = no such curve, though single readings can be large; an effect the other way counts as inactive or inconclusive.

Legend:
[1] = molecular target: Cellular tumor antigen p53 (Homo sapiens) (UniProt P04637); experiment: Primary qHTS for small molecule compounds that upregulate eGFP-tagged delta133p53alpha (in N-terminal) cells. (AID 2060322); details: NCI-H358 eGFP-delta133p53alpha fluorescence, 24 h; activation: active compounds read high; also: nearly all actives have a fitted effect of over 75% in size; also: potency is read from the fitted curve at half-maximal effect
Outline: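 NCI-H358 cells pre-induced 24 h with 10 ng/ml doxycycline to express N-terminal eGFP-delta133p53alpha, then dosed 24 h at 37C without doxycycline; fixed, Hoechst-stained, GFP intensity by laser scanning cytometry, normalized to DMSO (0%) and 57.5 uM 5-azacytidine (100%).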

[2] = molecular target: Aldehyde dehydrogenase, mitochondrial (Homo sapiens) (UniProt P05091); experiment: qHTS for Inhibitors of the Aldehyde Dehydrogenase Family (ALDH2) Primary screen (AID 2061308); details: ALDH2 enzyme inhibition qHTS, 1536-well; series mostly up to 56 µM; also: nearly all actives have a fitted effect of over 55% in size
[3] = molecular target: Retinaldehyde dehydrogenase 3 (Homo sapiens) (UniProt P47895); experiment: qHTS for Inhibitors of the Aldehyde Dehydrogenase Family (ALDH1A3) Validation screen (AID 2061312); details: ALDH1A3 enzyme inhibition qHTS validation, fluorescence; series mostly up to 84.7 µM; also: nearly all actives have a fitted effect of over 45% in size
[4] = molecular target: Retinaldehyde dehydrogenase 3 (Homo sapiens) (UniProt P47895); experiment: qHTS for Inhibitors of the Aldehyde Dehydrogenase Family (ALDH1A3) Primary screen (AID 2061315); details: ALDH inhibition qHTS; series mostly up to 56 µM
[5] = BET inhibitor-based combinations targeting novel dependencies in MECOM-rearranged (r) AML: SET-2 cell line (AID 2202231); details: SET-2 AML cells viability, CellTiter-Glo luminescence, 48 h; viability: active compounds read low, concentration not given here; also: nearly all actives have a fitted effect of over 35% in size; also: potency is read from the fitted curve at half-maximal effect
Outline: (§1)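 Readout: CellTiter-Glo luminescence. Exposure: 48 h, 11 concentrations, 500 cells/well. Metric: AUC and within-line Z-AUC after DMSO/empty-well normalization.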

[6] = BET inhibitor-based combinations targeting novel dependencies in MECOM-rearranged (r) AML: HNT-34 cell line (AID 2202234); details: HNT-34 AML viability, CellTiter-Glo luminescence, 48 h; series mostly up to 46 µM; also: nearly all actives have a fitted effect of over 35% in size; also: potency is read from the fitted curve at half-maximal effect
Outline: (§2)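 Seeding density was 500 cells/well, and drug exposure lasted 48 hr under standard culture conditions. Read-out used CellTiter-Glo reagent with a 15 min room-temperature incubation before luminescence measurement; AUC and Z-AUC summarize the normalized responses.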

[7] = BET inhibitor-based combinations targeting novel dependencies in MECOM-rearranged (r) AML: UCSD-AML1 cell line (AID 2202235); details: UCSD-AML1 AML cells viability, CellTiter-Glo, 48 h; series mostly up to 46 µM; also: nearly all actives have a fitted effect of over 40% in size; also: potency is read from the fitted curve at half-maximal effect
Outline: as §2

[8] = BET inhibitor-based combinations targeting novel dependencies in MECOM-rearranged (r) AML: AML-191 cell line (AID 2202236; also: nearly all actives have a fitted effect of over 35% in size; also: potency is read from the fitted curve at half-maximal effect); details: AML-191 viability, CellTiter-Glo luminescence, 48 h; series mostly up to 46 µM
Outline: as §1

[9] = BET inhibitor-based combinations targeting novel dependencies in MECOM-rearranged (r) AML: AML-194 cell line (AID 2202237; also: nearly all actives have a fitted effect of over 40% in size; also: potency is read from the fitted curve at half-maximal effect); details: AML-194 (MECOM-r AML) viability, CellTiter-Glo, 48 h; series mostly up to 46 µM
Outline: as §1

[10] = BET inhibitor-based combinations targeting novel dependencies in MECOM-rearranged (r) AML: MV-4-11 cell line (AID 2202233); details: MV-4-11 AML viability, CellTiter-Glo luminescence, 48 h; series mostly up to 46 µM; also: nearly all actives have a fitted effect of over 45% in size; also: potency is read from the fitted curve at half-maximal effect
Outline: as §2

[11] = BET inhibitor-based combinations targeting novel dependencies in MECOM-rearranged (r) AML: OCI-AML3 cell line (AID 2202232); details: CellTiter-Glo luminescence, 48 h; Potency: OCI-AML3 viability; series mostly up to 46 µM; also: nearly all actives have a fitted effect of over 35% in size; also: potency is read from the fitted curve at half-maximal effect
Outline: as §1

Chain of Cellular tumor antigen p53 (Homo sapiens) (P04637 whole entry, looked up): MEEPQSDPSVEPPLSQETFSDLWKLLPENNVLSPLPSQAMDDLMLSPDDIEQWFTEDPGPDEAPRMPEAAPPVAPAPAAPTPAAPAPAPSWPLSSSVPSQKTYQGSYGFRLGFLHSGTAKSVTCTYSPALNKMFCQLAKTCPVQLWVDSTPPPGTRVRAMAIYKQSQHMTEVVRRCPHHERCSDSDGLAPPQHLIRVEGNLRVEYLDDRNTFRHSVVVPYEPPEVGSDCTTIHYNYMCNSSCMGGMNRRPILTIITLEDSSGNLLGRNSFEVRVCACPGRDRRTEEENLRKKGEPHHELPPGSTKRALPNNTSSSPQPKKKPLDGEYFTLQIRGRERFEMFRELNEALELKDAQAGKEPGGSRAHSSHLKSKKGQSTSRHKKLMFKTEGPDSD

In the case of C[C@]12CC[C@H](O)CC1=CCC1C2CC[C@]2(C)C(n3cnc4ccccc43)=CCC12 (stereo partly drawn), the activation [1] is reported as 20.1% and 28.6%, the Potency [2] is reported as “inactive” and the Potency [3] is reported as “inactive”. The Potency [4] was “inactive”, the viability [5] was 118% and the Potency [6] was “inactive”. The Potency [7] was “inactive”, the Potency [8] was 18.6 µM (active) and the Potency [9] was “inactive”.

With CC1(C)Cc2c(-c3ccccc3)c(-c3ccc(Cl)cc3)c(CC(=O)O)n2C1 the activation [1] was -18.1% and -12.4%, the Potency [2] was “inactive” and the Potency [3] was “inactive”. For the same molecule, the Potency [4] was “inactive”, the viability [5] was 104% and the Potency [10] was 23.5 µM (active). The Potency [7] was “inactive” and the Potency [8] was “inactive”.

With Cc1cc(Nc2ncnc3ccc(-c4ccc(CNCCS(C)(=O)=O)o4)cc23)ccc1Oc1ccn2ncnc2c1 the activation [1] was 23.7% and 4.3%, the Potency [2] was “inactive” and the Potency [3] was “inactive”. The Potency [4] was “inactive”, the viability [5] was 75.4% and the Potency [6] was “inactive”. The Potency [8] was “inactive” and the Potency [9] was “inactive”.

In the case of OC(c1ccc(-c2ccc(CN3CCN(Cc4ccncc4)CC3)cc2)c(F)c1)(C(F)(F)F)C(F)(F)F, the activation [1] is reported as -11%, the Potency [2] is reported as “inactive” and the Potency [3] is reported as “inactive”. For the same molecule, the Potency [4] was “inactive”, the viability [5] was 101% and the Potency [10] was 8.33 µM (active). The Potency [6] was “inactive”, the Potency [7] was “inactive” and the Potency [8] was 9.34 µM (active). For the same molecule, the Potency [9] was “inactive”.

With CCN(c1cc(-c2ccc(CN3CCOCC3)cc2)cc(C(=O)NCc2c(C)cc(C)[nH]c2=O)c1C)C1CCOCC1 the activation [1] was -17.7%, the Potency [2] was “inactive” and the Potency [3] was “inactive”. For the same molecule, the Potency [4] was “inactive”, the viability [5] was 94.8% and the Potency [6] was “inactive”. The Potency [7] was “inactive”, the Potency [8] was “inactive” and the Potency [9] was “inactive”.

In the case of COc1ccc(-n2c(SCCCN3C(=O)c4cccc5cccc(c45)C3=O)nnc2-c2ccncc2)cc1, the activation [1] is reported as -13.4%, the Potency [2] is reported as “inactive” and the Potency [3] is reported as “inactive”. The Potency [4] was “inactive”, the Potency [11] was “inactive” and the Potency [10] was “inactive”. The Potency [6] was “inactive”, the Potency [7] was “inactive” and the Potency [8] was “inactive”. The Potency [9] was “inactive”.

With NC1(C(=O)N[C@@H](CCO)c2ccc(Cl)cc2)CCN(c2ncnc3[nH]ccc23)CC1 the activation [1] was 7.49%, the Potency [2] was “inactive” and the Potency [3] was “inactive”. For the same molecule, the Potency [4] was “inactive”, the Potency [11] was 6.61 µM (active) and the Potency [10] was 4.17 µM (active). The Potency [6] was 10.5 µM (active) and the Potency [7] was 1.48 µM (active).

In the case of C=C1[C@H](CO)[C@@H](O)C[C@@H]1n1cnc2c(=O)[nH]c(N)nc21, the activation [1] is reported as -3.34%, the Potency [2] is reported as “inactive” and the Potency [3] is reported as “inactive”. For the same molecule, the Potency [4] was “inactive”, the viability [5] was 117% and the Potency [6] was “inactive”. For the same molecule, the Potency [8] was 18.6 µM (active) and the Potency [9] was “inactive”.

With CCN(CC)Cc1ccc2cc(COC(=O)Nc3ccc(C(=O)NO)cc3)ccc2c1 the Potency [1] was 30.1 µM (active) and 27.3 µM (active), the Potency [2] was “inactive” and the Potency [3] was “inactive”. The Potency [5] was 0.662 µM (active), the Potency [11] was 0.662 µM (active) and the Potency [10] was 0.372 µM (active). For the same molecule, the Potency [6] was 0.934 µM (active), the Potency [7] was 0.525 µM (active) and the Potency [8] was 0.742 µM (active). For the same molecule, the Potency [9] was 0.934 µM (active).

For CCC1=C(C)CN(C(=O)NCCc2ccc(S(=O)(=O)NC(=O)NC3CCC(C)CC3)cc2)C1=O (stereo not drawn), the activation [1] was -11% and 10.7% and 1.91%, the Potency [2] was “inactive” and the Potency [3] was “inactive”. For the same molecule, the Potency [4] was “inactive”, the Potency [10] was “inactive” and the Potency [6] was “inactive”. For the same molecule, the Potency [7] was “inactive”, the Potency [8] was “inactive” and the Potency [9] was “inactive”.

With Cc1nc2c([nH]1)CCN(C(=O)c1ccc(NC(=O)c3ccccc3-c3ccccc3)cc1)c1ccccc1-2 the activation [1] was -5.73% and -5.25%, the Potency [2] was “inactive” and the Potency [3] was “inactive”. The Potency [4] was “inactive”, the Potency [11] was 14.8 µM (active) and the Potency [10] was 20.9 µM (active). For the same molecule, the Potency [7] was “inactive” and the Potency [9] was “inactive”.

For Cc1ccc(Nc2cc(-c3cccc(N4C(=O)c5ccccc5C4=O)c3)ncn2)cc1NS(C)(=O)=O, the activation [1] was 19.8% and 20%, the Potency [2] was “inactive” and the Potency [3] was “inactive”. The Potency [4] was “inactive” and the Potency [10] was 10.5 µM (active).

For CN[C@@H](C)C(=O)N[C@H]1CN(C(=O)CC(C)C)CC[C@H]2CC[C@@H](C(=O)NC(c3ccccc3)c3ccccc3)N2C1=O, the activation [1] was 28.1%, the Potency [2] was “inactive” and the Potency [3] was “inactive”. For the same molecule, the Potency [4] was “inactive” and the Potency [9] was “inactive”.

In the case of Cc1cc(OCc2nnc(SC3CCCC3)n2-c2cccnc2)ccc1-c1ccc(S(C)(=O)=O)cc1, the Potency [1] is reported as 6.75 µM (active), the Potency [2] is reported as “inactive” and the Potency [3] is reported as “inactive”. The Potency [4] was “inactive”, the Potency [11] was 3.72 µM (active) and the Potency [7] was 5.9 µM (active). For the same molecule, the Potency [8] was 8.33 µM (active) and the Potency [9] was 7.42 µM (active).

With Cc1cc(N2CCOCC2)ccc1Nc1nc(NC2CCCCC2)c2[nH]cnc2n1 the activation [1] was 7.16%, the Potency [2] was “inactive” and the Potency [3] was “inactive”. For the same molecule, the Potency [4] was “inactive”, the Potency [10] was 1.32 µM (active) and the Potency [9] was 4.17 µM (active).

With CCNC1(C(N)=O)CCN(c2ncnc3c2nc(-c2ccccc2Cl)n3-c2ccc(Cl)cc2)CC1 the activation [1] was 0.477%, the Potency [2] was “inactive” and the Potency [3] was “inactive”. For the same molecule, the Potency [4] was “inactive”, the Potency [11] was “inactive” and the Potency [6] was 26.3 µM (active). For the same molecule, the Potency [7] was “inactive”.

In the case of O=C(NCCCNc1nc(Nc2cccc(CN3CCOCC3)c2)ncc1C1CC1)C1CCC1, the activation [1] is reported as -15.3%, the Potency [2] is reported as “inactive” and the Potency [3] is reported as “inactive”. The Potency [4] was “inactive”, the Potency [10] was 0.417 µM (active) and the Potency [6] was 16.6 µM (active).

In the case of C[C@H](NC(=O)Cc1cc(F)cc(F)c1)C(=O)N[C@@H]1C(=O)N(C)c2ccccc2-c2ccccc21, the activation [1] is reported as 27.1% and -2.39%, the Potency [2] is reported as “inactive” and the Potency [3] is reported as “inactive”. For the same molecule, the Potency [4] was “inactive”, the Potency [10] was “inactive” and the Potency [6] was “inactive”. The Potency [7] was “inactive”, the Potency [8] was “inactive” and the Potency [9] was “inactive”.
